Results reported in the supplement of paper PMC11732987, “Enantioselective OTUD7B fragment discovery through chemoproteomics screening and high-throughput optimisation” (Communications Chemistry, 2025).

Legend:
Test in all cases: log2 ratio of Biotin-Ahx-Ub-VS probe labelling (fragment/DMSO); higher = less target engagement (more negative = stronger competition), active = hit call of the paper (q ≤ 0.05, log2 ratio ≤ -1)
Conditions in all cases: compound concentration: 200 uM; treatment time: 3 h
[1] = molecular target: USP34 (UniProt Q70CQ2)
Outline: (§1)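 HEK293T lysate (495 µg per sample, in Tris/CHAPS/IGEPAL buffer with protease inhibitors) was exposed in triplicate for 3 h to fragment at 200 µM or to vehicle, then to Biotin-Ahx-Ub-VS at 0.5 µM final for 1 h. Labelled DUBs were enriched on NeutrAvidin, digested with LysC and trypsin, and analysed by diaPASEF LC-MS/MS. Spectronaut label-free quantities were normalised to the global median, and values are average log2 ratios of fragment over vehicle from an unpaired t-test. Only proteins with ≥2 unique peptides were used.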

[2] = molecular target: T1, USP36 (UniProt Q9P275)
T1 sequence (whole entry): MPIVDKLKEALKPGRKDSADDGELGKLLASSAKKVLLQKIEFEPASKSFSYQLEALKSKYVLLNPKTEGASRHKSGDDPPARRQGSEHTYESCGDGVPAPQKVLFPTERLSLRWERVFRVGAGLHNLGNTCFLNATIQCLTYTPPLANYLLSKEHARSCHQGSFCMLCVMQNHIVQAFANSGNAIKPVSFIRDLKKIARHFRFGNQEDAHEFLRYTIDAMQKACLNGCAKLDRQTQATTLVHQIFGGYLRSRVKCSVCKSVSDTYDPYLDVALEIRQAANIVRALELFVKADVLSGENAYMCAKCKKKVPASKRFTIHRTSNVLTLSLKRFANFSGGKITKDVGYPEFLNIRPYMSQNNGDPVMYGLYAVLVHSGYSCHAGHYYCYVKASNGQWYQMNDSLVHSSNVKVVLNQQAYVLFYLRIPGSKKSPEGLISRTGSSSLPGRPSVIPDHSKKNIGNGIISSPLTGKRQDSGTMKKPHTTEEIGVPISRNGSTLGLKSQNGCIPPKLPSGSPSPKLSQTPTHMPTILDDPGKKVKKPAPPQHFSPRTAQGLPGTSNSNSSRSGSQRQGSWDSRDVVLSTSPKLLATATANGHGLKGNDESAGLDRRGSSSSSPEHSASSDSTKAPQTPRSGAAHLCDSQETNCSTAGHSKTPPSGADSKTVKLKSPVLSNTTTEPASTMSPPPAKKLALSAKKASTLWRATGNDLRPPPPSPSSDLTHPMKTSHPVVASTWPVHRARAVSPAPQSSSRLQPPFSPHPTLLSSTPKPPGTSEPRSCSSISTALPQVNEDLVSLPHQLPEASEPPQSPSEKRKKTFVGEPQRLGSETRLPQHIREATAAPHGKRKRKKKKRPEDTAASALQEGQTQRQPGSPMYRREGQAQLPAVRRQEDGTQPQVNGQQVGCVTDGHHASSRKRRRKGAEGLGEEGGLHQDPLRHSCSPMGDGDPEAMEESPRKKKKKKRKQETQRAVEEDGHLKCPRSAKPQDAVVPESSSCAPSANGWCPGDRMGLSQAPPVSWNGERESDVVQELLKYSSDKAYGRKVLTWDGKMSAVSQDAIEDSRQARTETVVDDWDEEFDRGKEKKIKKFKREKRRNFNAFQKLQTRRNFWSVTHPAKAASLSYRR
Outline: as §1

[3] = molecular target: T2, USP38 (UniProt Q8NB14)
T2 sequence (whole entry): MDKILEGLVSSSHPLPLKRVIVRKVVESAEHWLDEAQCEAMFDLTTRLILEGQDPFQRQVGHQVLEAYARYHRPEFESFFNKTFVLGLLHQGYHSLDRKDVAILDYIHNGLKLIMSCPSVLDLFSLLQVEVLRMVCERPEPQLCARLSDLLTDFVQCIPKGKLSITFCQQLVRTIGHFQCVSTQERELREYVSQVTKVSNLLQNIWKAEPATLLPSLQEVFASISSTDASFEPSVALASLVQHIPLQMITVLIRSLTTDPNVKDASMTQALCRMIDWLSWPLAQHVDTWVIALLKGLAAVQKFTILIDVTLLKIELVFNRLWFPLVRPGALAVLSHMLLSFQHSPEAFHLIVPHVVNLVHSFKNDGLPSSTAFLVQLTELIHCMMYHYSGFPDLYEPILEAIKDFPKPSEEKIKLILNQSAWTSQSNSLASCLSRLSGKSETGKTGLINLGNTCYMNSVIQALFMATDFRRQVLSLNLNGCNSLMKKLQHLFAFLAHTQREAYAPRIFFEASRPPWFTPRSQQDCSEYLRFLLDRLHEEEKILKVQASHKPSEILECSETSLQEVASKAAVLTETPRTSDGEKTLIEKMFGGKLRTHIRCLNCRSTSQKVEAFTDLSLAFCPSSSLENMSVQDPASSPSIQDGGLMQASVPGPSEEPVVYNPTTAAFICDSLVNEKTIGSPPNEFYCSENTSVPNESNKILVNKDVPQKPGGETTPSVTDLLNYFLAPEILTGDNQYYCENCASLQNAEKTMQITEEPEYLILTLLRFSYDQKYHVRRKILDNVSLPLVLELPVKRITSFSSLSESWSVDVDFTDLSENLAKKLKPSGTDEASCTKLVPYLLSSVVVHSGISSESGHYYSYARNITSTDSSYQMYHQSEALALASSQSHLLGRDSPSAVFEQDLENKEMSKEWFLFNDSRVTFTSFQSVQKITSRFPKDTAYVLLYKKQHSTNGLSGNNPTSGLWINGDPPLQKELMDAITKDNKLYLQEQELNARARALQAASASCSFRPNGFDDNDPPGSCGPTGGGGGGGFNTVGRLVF
Outline: as §1

[4] = molecular target: T3, USP39 (UniProt Q53GS9)
T3 sequence (whole entry): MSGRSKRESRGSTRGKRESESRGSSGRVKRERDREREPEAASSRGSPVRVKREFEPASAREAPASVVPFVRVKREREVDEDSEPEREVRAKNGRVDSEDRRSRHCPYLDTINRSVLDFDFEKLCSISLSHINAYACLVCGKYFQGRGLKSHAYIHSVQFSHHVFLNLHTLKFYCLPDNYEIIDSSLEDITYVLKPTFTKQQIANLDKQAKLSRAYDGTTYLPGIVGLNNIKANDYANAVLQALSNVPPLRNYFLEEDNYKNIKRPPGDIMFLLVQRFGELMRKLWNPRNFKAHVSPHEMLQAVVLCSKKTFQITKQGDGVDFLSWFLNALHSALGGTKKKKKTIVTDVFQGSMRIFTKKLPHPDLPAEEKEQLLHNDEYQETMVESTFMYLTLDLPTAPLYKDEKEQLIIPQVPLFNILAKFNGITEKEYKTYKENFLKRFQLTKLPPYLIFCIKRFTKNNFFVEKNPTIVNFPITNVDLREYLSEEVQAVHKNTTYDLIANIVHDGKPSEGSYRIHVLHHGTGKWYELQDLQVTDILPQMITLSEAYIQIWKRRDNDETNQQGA
Outline: as §1

[5] = molecular target: T4, USP4 (UniProt Q13107)
T4 sequence (whole entry): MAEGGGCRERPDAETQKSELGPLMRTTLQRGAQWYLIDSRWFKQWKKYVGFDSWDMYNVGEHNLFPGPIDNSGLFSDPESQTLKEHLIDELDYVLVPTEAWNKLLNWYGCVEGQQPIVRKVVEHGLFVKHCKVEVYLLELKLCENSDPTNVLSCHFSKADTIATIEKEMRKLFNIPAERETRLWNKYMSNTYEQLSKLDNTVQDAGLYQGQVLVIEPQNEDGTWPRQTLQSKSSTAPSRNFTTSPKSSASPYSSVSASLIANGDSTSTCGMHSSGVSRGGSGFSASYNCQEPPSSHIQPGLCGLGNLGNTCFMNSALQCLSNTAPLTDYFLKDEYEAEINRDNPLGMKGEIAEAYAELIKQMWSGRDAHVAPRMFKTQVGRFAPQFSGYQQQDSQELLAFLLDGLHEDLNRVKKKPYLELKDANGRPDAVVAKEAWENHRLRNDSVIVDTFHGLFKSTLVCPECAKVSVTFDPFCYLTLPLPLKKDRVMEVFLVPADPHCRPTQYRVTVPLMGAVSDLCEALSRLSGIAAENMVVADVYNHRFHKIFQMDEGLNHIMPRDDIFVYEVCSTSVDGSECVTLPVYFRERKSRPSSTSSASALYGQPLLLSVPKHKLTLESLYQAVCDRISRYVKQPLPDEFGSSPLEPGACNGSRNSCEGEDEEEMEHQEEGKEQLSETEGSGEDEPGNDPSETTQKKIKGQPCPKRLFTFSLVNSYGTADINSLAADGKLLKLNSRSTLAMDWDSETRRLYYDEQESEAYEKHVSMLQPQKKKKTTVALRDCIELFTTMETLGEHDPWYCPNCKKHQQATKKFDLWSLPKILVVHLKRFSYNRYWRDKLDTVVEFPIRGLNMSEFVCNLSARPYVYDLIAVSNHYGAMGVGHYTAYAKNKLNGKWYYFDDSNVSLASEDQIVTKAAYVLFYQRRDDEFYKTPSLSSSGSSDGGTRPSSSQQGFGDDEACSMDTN
Outline: as §1

Measured: log2 ratio of Biotin-Ahx-Ub-VS probe labelling

USP34, sequence (Q70CQ2 whole entry, the tested form may be a part): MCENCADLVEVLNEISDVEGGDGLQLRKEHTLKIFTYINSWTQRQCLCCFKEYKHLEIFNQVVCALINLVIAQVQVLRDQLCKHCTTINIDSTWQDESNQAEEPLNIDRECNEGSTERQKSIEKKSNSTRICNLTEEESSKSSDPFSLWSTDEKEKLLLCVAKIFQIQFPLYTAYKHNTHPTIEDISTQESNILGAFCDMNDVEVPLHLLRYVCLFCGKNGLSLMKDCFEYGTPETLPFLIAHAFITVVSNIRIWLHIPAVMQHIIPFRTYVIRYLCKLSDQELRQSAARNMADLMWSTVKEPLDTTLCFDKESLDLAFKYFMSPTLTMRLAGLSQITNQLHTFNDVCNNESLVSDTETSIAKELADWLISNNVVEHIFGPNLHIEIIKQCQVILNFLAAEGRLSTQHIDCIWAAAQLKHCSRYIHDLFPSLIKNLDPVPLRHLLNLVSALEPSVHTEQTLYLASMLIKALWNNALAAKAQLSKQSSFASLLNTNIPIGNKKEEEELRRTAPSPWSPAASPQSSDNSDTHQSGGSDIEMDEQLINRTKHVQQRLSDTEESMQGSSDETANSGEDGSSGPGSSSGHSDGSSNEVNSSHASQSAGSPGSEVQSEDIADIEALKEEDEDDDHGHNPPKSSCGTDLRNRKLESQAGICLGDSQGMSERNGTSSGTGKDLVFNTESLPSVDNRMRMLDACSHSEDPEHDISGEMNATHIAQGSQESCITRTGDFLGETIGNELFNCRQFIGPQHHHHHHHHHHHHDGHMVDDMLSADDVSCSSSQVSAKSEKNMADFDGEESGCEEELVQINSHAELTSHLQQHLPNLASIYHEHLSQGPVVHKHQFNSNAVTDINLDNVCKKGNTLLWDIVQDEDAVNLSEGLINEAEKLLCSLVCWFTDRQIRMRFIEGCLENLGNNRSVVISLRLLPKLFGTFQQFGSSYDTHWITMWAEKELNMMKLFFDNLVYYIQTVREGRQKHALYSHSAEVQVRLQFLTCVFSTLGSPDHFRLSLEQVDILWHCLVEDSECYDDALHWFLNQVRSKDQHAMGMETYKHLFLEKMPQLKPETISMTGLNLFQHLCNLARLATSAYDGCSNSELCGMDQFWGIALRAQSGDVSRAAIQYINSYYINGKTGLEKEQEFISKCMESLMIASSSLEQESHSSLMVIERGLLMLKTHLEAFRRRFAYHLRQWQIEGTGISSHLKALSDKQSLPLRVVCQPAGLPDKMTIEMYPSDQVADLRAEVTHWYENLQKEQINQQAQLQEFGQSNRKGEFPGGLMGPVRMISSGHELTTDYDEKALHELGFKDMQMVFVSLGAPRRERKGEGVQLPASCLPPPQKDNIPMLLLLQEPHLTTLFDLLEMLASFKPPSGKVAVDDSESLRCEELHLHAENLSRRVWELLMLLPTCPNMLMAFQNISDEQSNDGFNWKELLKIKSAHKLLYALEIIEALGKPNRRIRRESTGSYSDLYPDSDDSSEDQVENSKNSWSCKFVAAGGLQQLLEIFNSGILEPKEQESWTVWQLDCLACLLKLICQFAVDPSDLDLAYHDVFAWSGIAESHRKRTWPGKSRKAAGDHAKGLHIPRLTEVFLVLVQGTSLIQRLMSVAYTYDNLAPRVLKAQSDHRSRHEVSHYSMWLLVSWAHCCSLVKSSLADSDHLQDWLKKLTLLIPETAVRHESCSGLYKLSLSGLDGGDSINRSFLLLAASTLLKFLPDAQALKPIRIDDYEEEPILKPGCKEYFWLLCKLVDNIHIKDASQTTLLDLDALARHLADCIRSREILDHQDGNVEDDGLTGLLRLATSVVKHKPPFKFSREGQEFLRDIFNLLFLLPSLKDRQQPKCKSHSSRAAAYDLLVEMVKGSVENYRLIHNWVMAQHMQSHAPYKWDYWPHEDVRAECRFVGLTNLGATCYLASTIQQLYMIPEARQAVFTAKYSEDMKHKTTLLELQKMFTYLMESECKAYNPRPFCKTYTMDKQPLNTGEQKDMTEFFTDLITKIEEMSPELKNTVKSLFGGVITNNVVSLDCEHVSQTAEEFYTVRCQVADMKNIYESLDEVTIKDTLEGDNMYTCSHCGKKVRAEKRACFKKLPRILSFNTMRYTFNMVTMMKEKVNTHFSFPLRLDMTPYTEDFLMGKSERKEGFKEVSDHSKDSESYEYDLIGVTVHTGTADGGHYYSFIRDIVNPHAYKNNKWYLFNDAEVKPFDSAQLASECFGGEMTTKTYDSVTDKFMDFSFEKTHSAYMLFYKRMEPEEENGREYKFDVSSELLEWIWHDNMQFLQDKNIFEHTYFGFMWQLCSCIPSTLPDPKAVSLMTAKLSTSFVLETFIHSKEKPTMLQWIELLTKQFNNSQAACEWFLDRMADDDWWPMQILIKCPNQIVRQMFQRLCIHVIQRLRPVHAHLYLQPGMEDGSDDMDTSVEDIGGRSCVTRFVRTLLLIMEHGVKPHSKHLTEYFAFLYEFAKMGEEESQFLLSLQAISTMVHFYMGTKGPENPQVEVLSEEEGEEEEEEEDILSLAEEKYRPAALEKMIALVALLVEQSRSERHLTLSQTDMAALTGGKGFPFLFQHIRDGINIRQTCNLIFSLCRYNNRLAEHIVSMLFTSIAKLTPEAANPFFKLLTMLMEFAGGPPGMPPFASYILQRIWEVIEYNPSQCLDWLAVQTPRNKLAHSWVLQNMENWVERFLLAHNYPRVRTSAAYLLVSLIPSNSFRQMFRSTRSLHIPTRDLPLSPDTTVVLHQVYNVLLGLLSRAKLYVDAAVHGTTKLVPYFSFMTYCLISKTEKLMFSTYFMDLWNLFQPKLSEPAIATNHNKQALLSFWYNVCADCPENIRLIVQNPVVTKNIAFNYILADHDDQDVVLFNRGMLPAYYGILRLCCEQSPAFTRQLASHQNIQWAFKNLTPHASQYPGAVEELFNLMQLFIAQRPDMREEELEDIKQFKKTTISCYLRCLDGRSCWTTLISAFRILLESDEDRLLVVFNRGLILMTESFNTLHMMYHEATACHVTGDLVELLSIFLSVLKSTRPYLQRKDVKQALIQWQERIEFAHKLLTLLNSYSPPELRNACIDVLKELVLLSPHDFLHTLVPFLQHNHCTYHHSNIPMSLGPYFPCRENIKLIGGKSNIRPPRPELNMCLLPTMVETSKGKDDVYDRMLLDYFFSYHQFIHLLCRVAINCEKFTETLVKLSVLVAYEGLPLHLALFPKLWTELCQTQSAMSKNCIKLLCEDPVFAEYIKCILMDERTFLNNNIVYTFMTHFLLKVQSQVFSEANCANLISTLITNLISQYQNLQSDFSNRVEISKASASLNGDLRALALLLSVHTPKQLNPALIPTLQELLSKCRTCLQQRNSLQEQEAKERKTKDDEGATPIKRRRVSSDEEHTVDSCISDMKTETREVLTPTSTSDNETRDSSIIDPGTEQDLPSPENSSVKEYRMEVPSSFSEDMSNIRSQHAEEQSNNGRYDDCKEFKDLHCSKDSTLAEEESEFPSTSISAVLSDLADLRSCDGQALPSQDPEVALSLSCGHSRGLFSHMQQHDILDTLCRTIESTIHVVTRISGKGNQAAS

O=C(CCl)NCc1ccc(Cl)cc1
inactive: [1] -0.211 | [2] 0.0776 | [3] -0.0243 | [4] -0.155 | [5] 0.0847
